# Source: PubChem BioAssay (The Scripps Research Institute Molecular Screening Center)
# PLC-beta3 inh = inhibitors of human phospholipase C beta3. Q01970. Purified PLC-beta3, fluorogenic substrate, fluorescence. inhibition, % at 12.2 µM. hit rate 0.18% among 370,000; in the data active = inhibition above about 11%
# sPLA2-III inh = Inhibits HGIII-sPLA2 liposome hydrolysis, primary screen | Q9NZ20 | QFRET BODIPY PC-A2 liposome hydrolysis, fluorescence | inhibition, % at 12.2 µM | hit rate 0.56% among 370,000;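 active = inhibition above mean plus 3 SD of compounds lying within the high and low control bounds, cut at about 19% in these data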
# DAGLB inhibitor = blocks human DAGLB lipase activity; Q8NCG7; inhibition, % at 5.17 µM; HEK293T DAGLB membrane lysate, EnzChek fluorogenic substrate; hit rate 0.059% among 340,000; in the data active = inhibition above about 34%
# Target sequence (Q8NCG7 whole entry, looked up): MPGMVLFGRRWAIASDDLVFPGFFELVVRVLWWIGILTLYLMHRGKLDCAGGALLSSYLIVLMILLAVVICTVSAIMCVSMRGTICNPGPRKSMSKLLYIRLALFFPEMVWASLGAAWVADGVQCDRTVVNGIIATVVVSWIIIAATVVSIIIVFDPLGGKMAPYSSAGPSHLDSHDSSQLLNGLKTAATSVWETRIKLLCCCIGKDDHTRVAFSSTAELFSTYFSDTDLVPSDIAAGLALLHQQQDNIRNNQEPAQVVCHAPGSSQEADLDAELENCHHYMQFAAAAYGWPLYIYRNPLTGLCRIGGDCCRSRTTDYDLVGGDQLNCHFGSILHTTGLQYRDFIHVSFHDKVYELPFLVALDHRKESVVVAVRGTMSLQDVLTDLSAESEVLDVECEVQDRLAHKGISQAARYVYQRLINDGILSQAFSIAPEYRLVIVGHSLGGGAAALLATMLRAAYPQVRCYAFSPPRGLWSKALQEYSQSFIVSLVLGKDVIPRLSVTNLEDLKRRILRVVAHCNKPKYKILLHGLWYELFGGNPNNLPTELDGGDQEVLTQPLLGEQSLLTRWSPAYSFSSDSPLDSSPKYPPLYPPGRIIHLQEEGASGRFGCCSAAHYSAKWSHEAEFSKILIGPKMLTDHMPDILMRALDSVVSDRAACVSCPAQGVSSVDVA
# PLC-gamma1 inh = PLC-gamma1 (human) inhibition, primary screen | inhibition, % at 12.2 µM | AID 720700 | P19174 | purified PLC-gamma1, fluorogenic substrate, fluorescence | hit rate 0.84% among 370,000
# PLCgamma1 ctr = inhibits human PLC-gamma1 in PLC-beta3 counter-screen; inhibition, % at 12.3 µM; hit rate 3.1% among 3,300; purified PLC-gamma1, fluorogenic substrate, fluorescence; AID 743258; shares compounds with PLC-gamma1 inh
# PLCbeta3 conf = human PLC-beta3 inhibition, confirmation; shares compounds with PLC-gamma1 inh; inhibition, % at 12.3 µM; AID 743261; hit rate 1% among 3,300; purified PLC-beta3, fluorogenic substrate fluorescence; in the data active = inhibition above about 11%
# Hits are given with their value; i = inactive; nt = not tested or not shown. In the library only some 1.5% were active in any assay of this set; here they are far more common. Rule as the data show it, unless noted: active = inhibition above about 9.5%; inactive = the rest.
SMILES,PLC-beta3 inh,sPLA2-III inh,DAGLB inhibitor,PLC-gamma1 inh,PLCgamma1 ctr,PLCbeta3 conf
CCOC(=O)[C@@]12CCCC3=C1N(CCC3)C(=O)[C@H]2CC(=O)NCc1cccc2ccccc12,i,i,nt,i,nt,nt
CCOC(=O)[C@]12CCCC3=C1N(CCC3)C(=O)[C@@H](CC(=O)N1CCN(C(=O)c3ccco3)CC1)C2,i,i,nt,i,nt,nt
CC1(Cc2ccc(F)cc2)C(=O)Nc2ccc(S(=O)(=O)NC3CCCCC3)cc21 (stereo not drawn),10.8,i,nt,i,i,i
O=C(NC(NC(=S)Nc1ccc(Cl)cc1)C(Cl)(Cl)Cl)c1ccco1 (stereo not drawn),i,i,i,i,nt,nt
C/C(=N\N=C1\NC(=O)CS1)c1cccs1,i,i,i,13,i,i
Cc1[nH]n(S(=O)(=O)Cc2ccccc2)c(=O)c1N=Nc1ccccc1Cl,i,i,i,12,i,i
c1ccc(-c2c[nH]c3cccc(C4CCCCC4)c23)cc1,i,i,nt,i,nt,nt
Cc1nn(C)c(Cl)c1CN1CCCC(CCC(=O)NCc2ccccc2F)C1 (stereo not drawn),i,i,i,i,nt,nt
Cc1ccc(NC(=O)COC(=O)CC2CC3CCC2C3)cc1S(=O)(=O)N1CCOCC1 (stereo not drawn),i,i,i,11,i,i
CCOc1cccc(CN2CCCC(CCC(=O)NCc3ccccc3F)C2)c1O (stereo not drawn),11.4,i,i,11.3,i,i
Cc1cc(NC(=O)C2C3C(=O)N(Cc4ccc(Cl)cc4)C(C(=O)NC4CCCCC4)C34C=CC2(C)O4)no1 (stereo not drawn),i,i,i,i,nt,nt
Cc1cccc(C)c1N(CC(=O)NC1CCCCC1)C(=O)c1csnn1,i,i,i,16,i,i
O=C(CSc1nnnn1C1CCCCC1)N1CCN(C(=O)c2ccco2)CC1,i,i,i,11.6,i,i
O=C(CCCN1C(=O)/C(=C\c2ccco2)SC1=S)Nc1ccc(O)cc1C(=O)O,i,i,i,9.6,i,i
CN1CCN(CC(=O)Nc2c(C(=O)C3CC3)oc3ccccc23)CC1,i,i,i,11,i,i
O=[N+]([O-])c1ccc(Nc2ccccc2)c2nonc12,i,i,i,i,nt,nt
CC(C)(C)C1CCC(C(=O)Nc2ccccc2)CC1 (stereo not drawn),i,i,i,11,i,13
CC1(C(=O)N2CCC(Oc3cccnc3)CC2)CC1,i,i,nt,i,nt,nt
O=C(CSc1n[nH]c(=O)n1-c1ccccc1)Nc1ccccc1,i,i,nt,15.4,i,i
CC1(C)OC2OC(COC(=O)c3ccc([N+](=O)[O-])cc3)C3OC(C)(C)OC3C2O1 (stereo not drawn),i,i,i,10.6,i,i
COc1ccc2c(c1)Sc1ccc(Cl)cc1N2,i,i,nt,i,nt,nt
CN1CCCCC(NC(=O)c2ccccc2)C1=O (stereo not drawn),i,i,nt,i,nt,nt
CCC(CC)c1nn2c(N)c(/C=C3\C=Nc4ccccc43)c(=O)nc2s1,i,i,i,10.0,i,i
O=C1/C(=C/c2ccccc2)SC(=S)N1C1CCS(=O)(=O)C1 (stereo not drawn),i,i,i,i,nt,nt
COc1ccc(NC(=O)Nc2cccc3c2O[C@H](CN(C)S(=O)(=O)c2ccc(OC)cc2)[C@@H](C)CN([C@H](C)CO)C3=O)cc1,i,i,i,i,nt,nt
SMILES,PLC-beta3 inh,sPLA2-III inh,DAGLB inhibitor,PLC-gamma1 inh,PLCgamma1 ctr,PLCbeta3 conf
C[C@H]1COc2c3ccccc3nn21,i,i,nt,i,nt,nt
CC(=O)NC(=S)Nc1ccc(NC(=S)NC(=O)/C=C/c2ccco2)cc1,i,i,i,i,nt,nt
C=CC[C@@H](CC(=O)N(CCO)Cc1ccccc1)C(=O)N[C@H](COC(=O)[C@@H](CC=C)CC(=O)OC(C)(C)C)Cc1c[nH]c2ccccc12,i,i,i,9.6,i,i
Cc1ccc(S(=O)(=O)N2CCC(C(=O)NCc3cccnc3)CC2)cc1,i,i,i,i,nt,nt
Cc1c(C(=O)NCc2ccccc2)oc2ccc(S(=O)(=O)N3CCC4(CC3)OCCO4)cc12,i,i,i,10,i,i
Cc1ccccc1NC(=S)N1CCC(C(=O)c2ccc(F)cc2)CC1,i,i,i,9.9,i,i
COC(=O)c1ccc(CSc2nnc(C)s2)cc1,10.7,i,i,i,i,i
CC(C)(C)c1ccc(/C=N/NC(=O)C[n+]2ccccc2)cc1,i,i,i,9.9,i,i
